Common to all, as to test: DAPPL (digital affinity profiling via proximity ligation, sequencing); 10 mM Tris-HCl pH 7.5, 50 mM NaCl, 1 mM DTT, 4% glycerol, room temperature, 30 min; GST-TFs on glutathione beads, 16-mer random dsDNA library, 0.1% formaldehyde crosslink after washing; high values mean tight binding
The target of one experiment is T1, FEV (Homo sapiens, UniProt Q99581 1-238).
T1 sequence: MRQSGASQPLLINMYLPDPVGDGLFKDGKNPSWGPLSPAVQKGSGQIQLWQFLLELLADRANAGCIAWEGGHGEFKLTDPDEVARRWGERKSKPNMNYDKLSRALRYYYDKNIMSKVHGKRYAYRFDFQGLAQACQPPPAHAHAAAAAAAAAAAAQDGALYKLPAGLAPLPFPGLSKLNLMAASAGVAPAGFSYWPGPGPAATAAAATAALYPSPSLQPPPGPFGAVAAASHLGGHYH
The settings on record: protein: recombinant; tags: N-terminal GST; dsDNA, one strand shown. The method in brief:
(§1)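 In yeast, human transcription factors were expressed with a GST fusion, then pulled down on glutathione beads and given DNA barcodes. Pooled with a tag-only sample, they were exposed to 200 nmole of a 16-mer random double-stranded DNA library (Tris/NaCl/DTT/glycerol buffer, room temperature, 30 min), washed, crosslinked with 0.1% formaldehyde, proximity-ligated using BsaI/T4 ligase for 1 h at 37 °C, PCR-amplified and read on an Illumina NextSeq500. Each hexamer's frequency of reads for a factor, divided by the matching frequency for the tag-only sample, gives the binding signal.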

The target of the next experiment is ETV5 (Homo sapiens, UniProt P41161 1-510). Conditions: protein: recombinant; tags: N-terminal GST; dsDNA, one strand shown. The method in brief:
as §1

A further experiment deals with HSF1 (Homo sapiens, UniProt Q00613 1-529). The settings on record: protein: recombinant; tags: N-terminal GST; chain copies: 3; dsDNA, one strand shown. The method in brief: as §1
HSF1, sequence (Q00613 whole entry): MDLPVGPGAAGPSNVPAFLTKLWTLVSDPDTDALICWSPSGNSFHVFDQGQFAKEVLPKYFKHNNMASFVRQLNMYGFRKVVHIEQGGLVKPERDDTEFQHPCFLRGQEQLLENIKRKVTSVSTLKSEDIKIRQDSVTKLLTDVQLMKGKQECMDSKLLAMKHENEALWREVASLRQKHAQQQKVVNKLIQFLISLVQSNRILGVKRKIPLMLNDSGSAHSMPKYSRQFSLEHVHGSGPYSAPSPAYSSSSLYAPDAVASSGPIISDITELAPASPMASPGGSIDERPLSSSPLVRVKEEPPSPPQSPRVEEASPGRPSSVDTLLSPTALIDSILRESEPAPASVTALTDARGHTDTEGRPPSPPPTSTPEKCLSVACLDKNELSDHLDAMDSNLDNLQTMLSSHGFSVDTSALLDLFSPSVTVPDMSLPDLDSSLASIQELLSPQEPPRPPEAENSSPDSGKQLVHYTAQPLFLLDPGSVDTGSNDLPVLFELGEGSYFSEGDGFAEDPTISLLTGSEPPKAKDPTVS
A further experiment has as its target T2, SPIC (Homo sapiens, UniProt Q8N5J4 1-248).
T2 sequence: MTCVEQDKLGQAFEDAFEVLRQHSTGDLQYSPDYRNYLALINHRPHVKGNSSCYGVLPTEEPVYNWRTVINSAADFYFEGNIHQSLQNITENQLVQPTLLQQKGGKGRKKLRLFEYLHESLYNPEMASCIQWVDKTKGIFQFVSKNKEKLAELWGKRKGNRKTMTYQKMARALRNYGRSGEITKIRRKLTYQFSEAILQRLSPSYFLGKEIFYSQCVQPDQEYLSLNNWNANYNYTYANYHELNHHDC
The settings on record: protein: recombinant; tags: N-terminal GST; dsDNA, one strand shown. The method in brief:
as §1

For a further experiment, the target named is ELF4 (Homo sapiens, UniProt Q99607 1-663). Conditions: protein: recombinant; tags: N-terminal GST; dsDNA, one strand shown. The gist of the method:
as §1

The target of the next experiment is T3, ELK4 (Homo sapiens, UniProt P28324-2 1-405).
T3 sequence: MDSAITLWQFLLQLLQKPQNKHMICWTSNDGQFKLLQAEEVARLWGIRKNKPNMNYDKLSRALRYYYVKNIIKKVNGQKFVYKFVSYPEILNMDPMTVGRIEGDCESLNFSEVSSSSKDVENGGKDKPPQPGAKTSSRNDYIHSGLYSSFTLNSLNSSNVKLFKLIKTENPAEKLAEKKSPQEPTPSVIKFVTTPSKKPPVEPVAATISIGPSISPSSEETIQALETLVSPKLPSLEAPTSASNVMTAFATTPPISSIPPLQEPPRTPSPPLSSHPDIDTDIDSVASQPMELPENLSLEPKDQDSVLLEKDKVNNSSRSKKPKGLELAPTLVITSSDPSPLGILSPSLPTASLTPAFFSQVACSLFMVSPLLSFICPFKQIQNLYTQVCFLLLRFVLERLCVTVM
Conditions: protein: recombinant; tags: N-terminal GST; dsDNA, one strand shown. The method in brief:
as §1

A further experiment has as its target T4, ETV2 (Homo sapiens, UniProt O00321 1-342).
T4 sequence: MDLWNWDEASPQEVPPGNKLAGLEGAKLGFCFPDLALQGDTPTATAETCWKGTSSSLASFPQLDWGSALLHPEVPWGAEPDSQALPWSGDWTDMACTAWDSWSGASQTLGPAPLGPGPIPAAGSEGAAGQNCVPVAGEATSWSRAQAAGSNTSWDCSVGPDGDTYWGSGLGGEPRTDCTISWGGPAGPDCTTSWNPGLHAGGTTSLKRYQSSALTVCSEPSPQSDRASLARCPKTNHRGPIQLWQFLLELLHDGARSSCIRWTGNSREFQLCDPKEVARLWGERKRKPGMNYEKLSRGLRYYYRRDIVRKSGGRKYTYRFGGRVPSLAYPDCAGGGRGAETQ
Conditions: protein: recombinant; tags: N-terminal GST; dsDNA, one strand shown. The gist of the method:
as §1

The target of a further experiment is T5, ELF3 (Homo sapiens, UniProt P78545 1-371).
T5 sequence: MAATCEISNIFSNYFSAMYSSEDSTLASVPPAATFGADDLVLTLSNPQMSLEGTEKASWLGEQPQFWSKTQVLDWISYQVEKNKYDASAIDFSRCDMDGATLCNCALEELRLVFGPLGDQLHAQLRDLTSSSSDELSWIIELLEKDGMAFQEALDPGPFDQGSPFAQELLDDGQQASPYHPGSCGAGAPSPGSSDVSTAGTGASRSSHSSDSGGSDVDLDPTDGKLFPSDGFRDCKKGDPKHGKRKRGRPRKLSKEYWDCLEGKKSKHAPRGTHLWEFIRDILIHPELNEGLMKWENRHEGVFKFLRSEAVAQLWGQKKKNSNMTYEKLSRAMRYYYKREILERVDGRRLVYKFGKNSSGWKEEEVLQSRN
The settings on record: protein: recombinant; tags: N-terminal GST; dsDNA, one strand shown. The method in brief: as §1

The next experiment concerns the target CRX (Homo sapiens, UniProt O43186 1-299). Conditions: protein: recombinant; tags: N-terminal GST; dsDNA, one strand shown. The gist of the method: as §1
The target in another experiment is ETV1 (Homo sapiens, UniProt P50549 1-477). The settings on record: protein: recombinant; tags: N-terminal GST; dsDNA, one strand shown. The gist of the method: as §1
ETV1, sequence (P50549 whole entry): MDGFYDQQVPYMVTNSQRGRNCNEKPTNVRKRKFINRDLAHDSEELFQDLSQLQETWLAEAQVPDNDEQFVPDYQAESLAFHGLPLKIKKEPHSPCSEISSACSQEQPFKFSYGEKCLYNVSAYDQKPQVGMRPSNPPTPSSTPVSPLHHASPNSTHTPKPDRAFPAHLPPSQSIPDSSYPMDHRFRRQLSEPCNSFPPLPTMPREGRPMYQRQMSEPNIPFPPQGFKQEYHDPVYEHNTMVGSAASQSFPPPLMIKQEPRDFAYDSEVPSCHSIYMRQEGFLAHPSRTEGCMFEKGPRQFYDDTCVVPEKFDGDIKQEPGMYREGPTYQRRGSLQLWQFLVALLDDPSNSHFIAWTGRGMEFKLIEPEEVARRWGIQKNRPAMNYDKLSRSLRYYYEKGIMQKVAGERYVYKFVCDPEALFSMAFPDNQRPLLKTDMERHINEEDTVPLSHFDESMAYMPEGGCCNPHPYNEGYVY
The target of another experiment is T6, ERF (Homo sapiens, UniProt P50548 1-548).
T6 sequence: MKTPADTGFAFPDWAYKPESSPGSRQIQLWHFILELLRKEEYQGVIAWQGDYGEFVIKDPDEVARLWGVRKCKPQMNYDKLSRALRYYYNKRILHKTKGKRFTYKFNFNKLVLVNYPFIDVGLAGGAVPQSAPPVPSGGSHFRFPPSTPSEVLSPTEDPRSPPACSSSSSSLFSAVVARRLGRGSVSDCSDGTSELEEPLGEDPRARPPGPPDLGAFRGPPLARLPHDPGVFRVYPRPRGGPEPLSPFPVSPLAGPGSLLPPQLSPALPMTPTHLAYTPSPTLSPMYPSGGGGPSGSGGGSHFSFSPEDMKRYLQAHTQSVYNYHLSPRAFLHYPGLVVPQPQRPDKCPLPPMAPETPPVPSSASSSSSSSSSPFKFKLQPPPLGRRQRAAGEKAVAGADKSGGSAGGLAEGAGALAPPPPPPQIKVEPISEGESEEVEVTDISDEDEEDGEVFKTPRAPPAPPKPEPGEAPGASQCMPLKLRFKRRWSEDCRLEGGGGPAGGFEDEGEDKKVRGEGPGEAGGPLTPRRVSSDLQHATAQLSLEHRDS
Conditions: protein: recombinant; tags: N-terminal GST; dsDNA, one strand shown. The method in brief: as §1

A further experiment addresses T7, ETV3L (Homo sapiens, UniProt Q6ZN32 1-361).
T7 sequence: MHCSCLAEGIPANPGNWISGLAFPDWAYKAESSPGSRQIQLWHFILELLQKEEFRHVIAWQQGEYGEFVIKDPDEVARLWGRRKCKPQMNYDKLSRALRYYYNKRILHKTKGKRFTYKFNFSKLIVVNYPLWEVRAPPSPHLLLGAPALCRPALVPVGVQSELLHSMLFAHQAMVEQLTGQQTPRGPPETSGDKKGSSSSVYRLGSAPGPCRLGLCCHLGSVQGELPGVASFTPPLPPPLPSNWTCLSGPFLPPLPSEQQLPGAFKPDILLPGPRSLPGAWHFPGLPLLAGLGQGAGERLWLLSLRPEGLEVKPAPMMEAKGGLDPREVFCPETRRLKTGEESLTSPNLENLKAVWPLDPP
The settings on record: protein: recombinant; tags: N-terminal GST; dsDNA, one strand shown. The gist of the method: as §1

In a further experiment the target is T8, ETS2 (Homo sapiens, UniProt P15036 1-469).
T8 sequence: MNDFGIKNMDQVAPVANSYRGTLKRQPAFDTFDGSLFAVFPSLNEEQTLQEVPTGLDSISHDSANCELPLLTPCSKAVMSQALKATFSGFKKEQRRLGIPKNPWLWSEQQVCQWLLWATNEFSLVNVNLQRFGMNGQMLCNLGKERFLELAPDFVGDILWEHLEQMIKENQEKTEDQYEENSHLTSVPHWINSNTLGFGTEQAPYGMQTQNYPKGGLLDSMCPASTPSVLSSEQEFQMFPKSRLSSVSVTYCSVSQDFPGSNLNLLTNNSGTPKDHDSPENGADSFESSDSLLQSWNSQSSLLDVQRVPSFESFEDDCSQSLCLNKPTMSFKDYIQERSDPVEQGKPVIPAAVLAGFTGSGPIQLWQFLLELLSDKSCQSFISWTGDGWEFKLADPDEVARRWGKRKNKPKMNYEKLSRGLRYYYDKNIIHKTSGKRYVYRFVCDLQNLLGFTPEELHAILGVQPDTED
Conditions: protein: recombinant; tags: N-terminal GST; dsDNA, one strand shown. The gist of the method:
as §1

In another experiment the target is T9, SPDEF (Homo sapiens, UniProt O95238 1-335).
T9 sequence: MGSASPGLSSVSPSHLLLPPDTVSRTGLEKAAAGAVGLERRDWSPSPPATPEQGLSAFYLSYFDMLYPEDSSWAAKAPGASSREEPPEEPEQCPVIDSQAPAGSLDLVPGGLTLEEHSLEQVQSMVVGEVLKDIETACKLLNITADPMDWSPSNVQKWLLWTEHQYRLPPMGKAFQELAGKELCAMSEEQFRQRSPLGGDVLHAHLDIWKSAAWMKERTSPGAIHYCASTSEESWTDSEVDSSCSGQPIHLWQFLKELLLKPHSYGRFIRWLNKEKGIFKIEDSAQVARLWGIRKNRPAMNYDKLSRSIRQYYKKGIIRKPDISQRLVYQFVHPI
The settings on record: protein: recombinant; tags: N-terminal GST; dsDNA, one strand shown. The gist of the method: as §1

For a further experiment, the target named is T10, ETV7 (Homo sapiens, UniProt Q9Y603 1-341).
T10 sequence: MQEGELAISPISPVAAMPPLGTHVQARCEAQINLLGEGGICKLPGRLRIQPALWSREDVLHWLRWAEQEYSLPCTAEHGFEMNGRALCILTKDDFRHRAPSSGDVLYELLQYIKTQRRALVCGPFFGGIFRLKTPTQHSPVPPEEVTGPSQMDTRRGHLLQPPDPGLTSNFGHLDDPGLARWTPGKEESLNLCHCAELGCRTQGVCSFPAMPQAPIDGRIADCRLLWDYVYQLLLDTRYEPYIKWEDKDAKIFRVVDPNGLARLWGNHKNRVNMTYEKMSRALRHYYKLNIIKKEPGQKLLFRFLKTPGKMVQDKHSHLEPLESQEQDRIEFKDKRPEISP
Conditions: protein: recombinant; tags: N-terminal GST; dsDNA, one strand shown. The method in brief:
as §1

The target in the next experiment is T11, ELF5 (Homo sapiens, UniProt Q9UKW6-2 1-255).
T11 sequence: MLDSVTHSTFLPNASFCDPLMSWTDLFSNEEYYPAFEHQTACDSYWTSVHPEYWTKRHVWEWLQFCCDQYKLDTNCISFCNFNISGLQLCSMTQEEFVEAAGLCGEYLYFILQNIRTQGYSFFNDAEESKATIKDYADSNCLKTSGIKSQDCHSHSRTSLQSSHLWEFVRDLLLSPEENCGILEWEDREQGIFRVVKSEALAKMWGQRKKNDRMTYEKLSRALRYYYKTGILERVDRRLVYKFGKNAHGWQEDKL
Conditions: protein: recombinant; tags: N-terminal GST; dsDNA, one strand shown. The gist of the method:
as §1

In the next experiment the target is T12, ETV3 (Homo sapiens, UniProt P41162-2 1-143).
T12 sequence: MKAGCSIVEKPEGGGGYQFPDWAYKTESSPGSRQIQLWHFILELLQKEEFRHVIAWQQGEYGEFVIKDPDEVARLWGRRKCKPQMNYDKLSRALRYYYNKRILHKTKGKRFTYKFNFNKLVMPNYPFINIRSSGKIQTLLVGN
The settings on record: protein: recombinant; tags: N-terminal GST; dsDNA, one strand shown. The method in brief:
as §1

A further experiment concerns the target ETV6 (Homo sapiens, UniProt P41212 1-452). The settings on record: protein: recombinant; tags: N-terminal GST; dsDNA, one strand shown. The gist of the method: as §1

ELF4, sequence (Q99607 whole entry): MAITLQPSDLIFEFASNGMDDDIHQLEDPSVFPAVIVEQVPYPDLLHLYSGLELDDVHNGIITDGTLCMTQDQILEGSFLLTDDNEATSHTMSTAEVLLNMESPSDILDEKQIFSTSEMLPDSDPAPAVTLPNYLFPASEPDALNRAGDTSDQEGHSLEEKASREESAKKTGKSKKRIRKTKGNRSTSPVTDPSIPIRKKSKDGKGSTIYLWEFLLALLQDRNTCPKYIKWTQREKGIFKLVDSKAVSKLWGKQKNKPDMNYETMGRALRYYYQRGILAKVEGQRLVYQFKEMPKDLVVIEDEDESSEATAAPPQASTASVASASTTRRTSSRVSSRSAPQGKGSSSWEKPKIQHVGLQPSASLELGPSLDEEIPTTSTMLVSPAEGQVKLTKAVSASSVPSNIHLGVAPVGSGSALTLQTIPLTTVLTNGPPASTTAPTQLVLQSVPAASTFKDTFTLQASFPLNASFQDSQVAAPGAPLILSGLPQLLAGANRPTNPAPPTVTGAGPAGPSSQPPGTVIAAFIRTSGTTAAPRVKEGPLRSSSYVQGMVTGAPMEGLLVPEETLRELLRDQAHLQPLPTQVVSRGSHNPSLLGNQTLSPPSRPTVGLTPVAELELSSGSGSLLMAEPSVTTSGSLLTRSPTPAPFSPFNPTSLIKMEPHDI
CRX, sequence (O43186 whole entry): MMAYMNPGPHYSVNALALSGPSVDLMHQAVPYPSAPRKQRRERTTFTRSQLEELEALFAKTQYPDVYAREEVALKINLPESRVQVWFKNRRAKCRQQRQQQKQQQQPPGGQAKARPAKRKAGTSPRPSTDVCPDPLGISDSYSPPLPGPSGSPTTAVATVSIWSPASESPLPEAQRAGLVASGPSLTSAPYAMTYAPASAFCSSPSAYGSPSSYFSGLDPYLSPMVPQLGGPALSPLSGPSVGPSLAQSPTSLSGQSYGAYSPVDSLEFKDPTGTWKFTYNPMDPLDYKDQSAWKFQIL
ETV6, sequence (P41212 whole entry): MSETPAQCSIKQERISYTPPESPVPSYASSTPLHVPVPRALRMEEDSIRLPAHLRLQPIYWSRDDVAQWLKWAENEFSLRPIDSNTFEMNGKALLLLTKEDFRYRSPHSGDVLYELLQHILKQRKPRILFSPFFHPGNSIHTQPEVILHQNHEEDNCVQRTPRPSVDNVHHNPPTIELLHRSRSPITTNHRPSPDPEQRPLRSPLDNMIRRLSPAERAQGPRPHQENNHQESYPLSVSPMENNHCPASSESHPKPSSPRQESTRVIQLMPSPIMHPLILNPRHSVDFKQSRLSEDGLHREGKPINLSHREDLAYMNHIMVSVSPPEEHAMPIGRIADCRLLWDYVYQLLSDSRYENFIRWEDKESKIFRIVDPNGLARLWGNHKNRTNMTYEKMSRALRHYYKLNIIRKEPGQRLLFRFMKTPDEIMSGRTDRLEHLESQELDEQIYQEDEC
ETV5, sequence (P41161 whole entry): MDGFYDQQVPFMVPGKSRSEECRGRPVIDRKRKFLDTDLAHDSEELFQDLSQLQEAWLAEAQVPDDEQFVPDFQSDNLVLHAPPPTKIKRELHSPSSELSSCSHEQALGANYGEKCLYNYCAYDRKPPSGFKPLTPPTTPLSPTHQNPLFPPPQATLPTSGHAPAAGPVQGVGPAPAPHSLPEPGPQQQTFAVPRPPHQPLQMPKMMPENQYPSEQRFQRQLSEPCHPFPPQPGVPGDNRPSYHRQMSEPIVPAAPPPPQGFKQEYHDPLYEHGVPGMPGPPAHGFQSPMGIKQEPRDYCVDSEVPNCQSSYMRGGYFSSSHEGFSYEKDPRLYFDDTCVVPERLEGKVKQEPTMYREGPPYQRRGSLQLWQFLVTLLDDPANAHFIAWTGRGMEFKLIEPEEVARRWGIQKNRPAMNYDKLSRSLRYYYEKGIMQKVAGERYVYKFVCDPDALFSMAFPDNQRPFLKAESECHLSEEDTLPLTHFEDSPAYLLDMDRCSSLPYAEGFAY

As to AACCCT, the binding signal with FEV is 1.29 fold enrichment (6-mer frequency, TF over GST control); in the experiment with ETV5 it was 1.31 fold enrichment (6-mer frequency, TF over GST control); with HSF1, 1.24 fold enrichment (6-mer frequency, TF over GST control); with SPIC, 1.18 fold enrichment (6-mer frequency, TF over GST control); with ELF4, 1.34 fold enrichment (6-mer frequency, TF over GST control); with ELK4, 1.24 fold enrichment (6-mer frequency, TF over GST control). The binding signal is 1.2 fold enrichment (6-mer frequency, TF over GST control) in the experiment with ETV2; 1.33 fold enrichment (6-mer frequency, TF over GST control) with ELF3; 1.39 fold enrichment (6-mer frequency, TF over GST control) with CRX; 1.38 fold enrichment (6-mer frequency, TF over GST control) with ETV1; 1.17 fold enrichment (6-mer frequency, TF over GST control) with ERF; 1.24 fold enrichment (6-mer frequency, TF over GST control) in the experiment with ETV3L. Further, the binding signal is 1.26 fold enrichment (6-mer frequency, TF over GST control) in the experiment with ETS2; 1.17 fold enrichment (6-mer frequency, TF over GST control) with SPDEF; 1.24 fold enrichment (6-mer frequency, TF over GST control) in the experiment with ETV7; 1.28 fold enrichment (6-mer frequency, TF over GST control) with ELF5; 1.27 fold enrichment (6-mer frequency, TF over GST control) with ETV3; 1.33 fold enrichment (6-mer frequency, TF over GST control) in the experiment with ETV6.

Values taken from article PMC7862700, “An all-to-all approach to the identification of sequence-specific readers for epigenetic DNA modifications on cytosine”.
